The text below walks through data of PubChem BioAssay (NCI).

Experiment in all cases: NCI-60 one-dose screen, 48 h (100 = growth as untreated, 0 = no growth, -100 = all killed)
What all share (conditions): 10 µM unless noted

Test [1] concerns SK-MEL-2 melanoma.
The test system of test [2] is EKVX NSCLC.
For test [3], the system named is SN12C renal.
In test [4] the test system is UO-31 renal.
The test system of test [5] is TK-10 renal.
Test [6] concerns ACHN renal.
The test system of test [7] is CAKI-1 renal.
The subject of test [8] is A498 renal.
The subject of test [9] is CCRF-CEM leukemia.
Test [10] relates to MOLT-4 leukemia.

This is part of a sample that, as a whole, favours compounds with a hit. Of some 83,000 tested, about 20% had one in any assay.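 A percent growth of 40 corresponds to 60% growth inhibition; 0 means no net growth; -100 means all cells died. Active threshold: below 10.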 Values without a mark were called inactive. Calls of active or inactive are those of the source.

In the case of `Cc1ccc2c(c1)nc(-c1ccccc1)n2CC(=O)N=Nc1c(O)[nH]c2ccc(Br)cc12`, the growth in test [1] is -40.5% (active); in test [2], -77.2% (active); in test [3] it was -72.3% (active); in test [4], -90% (active); in test [5], -10% (active); in test [6], -99.9% (active). In addition, the growth in [7] was -65.4% (active); in test [8], -37.2% (active); in test [9], 23.8%; in test [10], -42.1% (active).

For the molecule `COc1ccc(C(=O)/C=C/c2ccc(OCc3ccccc3)c(OC)c2)cc1OC`, the growth is 72.7% in test [1]; 80.4% in test [2]; 1.82% (active) in [3]; 31.4% in [4]; 62.7% in test [5]; 38.3% in test [6]. Also, the growth in test [7] was 38.8%; in [8], 102%; in test [9], 9.36% (active); in test [10], 9.48% (active).

For `O=c1oc2ccccc2cc1-c1csc(N2N=C(c3ccccc3)CC2c2ccc(N3CCOCC3)cc2)n1` (stereo not given), the growth in test [1] was 101%; in [2] it was 96.1%; in [3], 107%; in test [4], 73.8%; in test [5], 159%; in [6] it was 99.2%. For the same molecule, the growth in [7] was 90.6%; in [8], 153%; in test [9], 96.6%; in test [10] it was 95.9%.

Turning to `CCCSc1nc(Nc2ccc(S(N)(=O)=O)cc2)c(C#N)c(-c2ccc(Cl)cc2)n1`, the growth in test [1] is 67.9%; in [2], 50.6%; in test [3], -16.2% (active); in test [4], -68.6% (active); in test [5], -16.4% (active); in [6], -66.8% (active). The growth in test [7] is -54.5% (active); in [8], -41.8% (active); in test [9], 81.4%; in test [10], 50.4%.

Regarding `CC(C)C(C(=O)O)n1c(O)c(/C=C2/C=c3cc4c(cc3=NC2=O)OCO4)sc1=S` (stereo not given), the growth was 104% in test [1]; 99.3% in test [2]; 96.6% in test [3]; 78.2% in test [4]; 89.8% in test [5]; 111% in test [6]. The growth is 93% in test [7], 102% in [8], 106% in test [9] and 104% in test [10].

Take `COc1cc2c(c(OC)c1OC)C(=O)CC(c1cccc(NC(=O)c3cc(NC(=O)[C@H](C)N)ccc3Cl)c1)O2` (stereo not given in full): the growth in test [1] is 33.5%; in [2], 48.4%; in test [3] it was 51.8%; in [4], 46.4%; in test [5] it was 101%; in [6] it was 50.4%. Further, the growth in test [7] is 51.5%; in test [8], 80.7%; in test [9] it was 12.4%; in [10] it was 8.42% (active).

As to `C=C1CCC2C3(C)COC(c4cccs4)OC3CCC2(C)C1CC(Sc1ccccc1)C1=CCOC1=O` (stereo not given), the growth is 98.2% in test [1]; 116% in test [2]; 46.4% in [3]; 58.5% in test [4]; 118% in test [5]; 91.1% in [6]. The growth in [7] was 101%; in test [8], 133%; in test [9], 1.2% (active); in test [10] it was 52.9%.

For `C=C1CCC2C3(C)COC(c4ccc(F)cc4)OC3CCC2(C)C1CC(O)C1=CCOC1=O` (stereo not given), the growth is 19.9% in [1]; 62.6% in test [2]; 32.1% in test [3]; 43.2% in test [4]; 96.6% in test [5]; 30.2% in [6]. The growth is 53.3% in test [7], 118% in test [8], 21.4% in test [9] and 22.5% in test [10].

`C=C1CC[C@@H]2[C@]3(C)COC(c4cn[nH]c4-c4ccccc4)O[C@@H]3CC[C@@]2(C)[C@@H]1C/C=C1/C(=O)OCC1O` (stereo not given in full): the growth in test [1] is 73.8%; in test [2], -45.2% (active); in test [3], 21.9%; in [4], -0.824% (active); in [5], -8.55% (active); in [6], 11%. Further, the growth is 11.4% in [7], 137% in test [8], 2.72% (active) in test [9] and 4.6% (active) in test [10].

As to `Cn1cc(-c2nc(N)nnc2-c2c[nH]c3ccc(Br)cc23)c2cccnc21`, the growth in test [1] was 30.5%; in test [2] it was 67.4%; in test [3], 49.8%; in [4] it was 48.9%; in test [5] it was 90.4%; in test [6], 50.6%. The growth was 47.9% in test [7], 131% in test [8], 36.1% in test [9] and 27.5% in test [10].

For `Cc1ccc(/C=C/c2n(Cc3ccc4ccccc4c3)c3ccccc3[n+]2Cc2ccc3ccccc3c2)cc1`, the growth in test [1] was -97.7% (active); in test [2], -95.7% (active); in test [3], -56.1% (active); in test [4] it was -96% (active); in test [5], -80% (active); in [6], -96.1% (active). Further, the growth in [7] was -94.6% (active); in test [8], -82.5% (active); in test [9], -66.1% (active); in test [10] it was -25.9% (active).

With `CSc1ccccc1NC(=O)c1ccc2nnn(/C(C#N)=C/c3ccccn3)c2c1`, the growth is -86.4% (active) in test [1]; -95.6% (active) in [2]; -99% (active) in test [3]; -100% (active) in test [4]; -98.6% (active) in test [5]; -100% (active) in test [6]. Moreover, the growth in test [7] was -88.2% (active); in [8], 82.9%; in test [9], -27.5% (active); in [10] it was -27.9% (active).

For `O=c1cc(-c2ccccc2)oc2cc(OCCCC[P+](c3ccccc3)(c3ccccc3)c3ccccc3)cc(O)c12`, the growth in [1] was -94.1% (active); in [2] it was -97.6% (active); in test [3] it was -49.5% (active); in test [4], -97.1% (active); in [5], -81.8% (active); in test [6], -100% (active). The growth in [7] is -97.1% (active); in test [8], -83.3% (active); in test [9], -75.9% (active); in test [10], -41.7% (active).
